# Legend:
# Test in all cases: DAPPL (digital affinity profiling via proximity ligation, sequencing); 10 mM Tris-HCl pH 7.5, 50 mM NaCl, 1 mM DTT, 4% glycerol, room temperature, 30 min; GST-TFs on glutathione beads, 16-mer random dsDNA library, 0.1% formaldehyde crosslink after washing; high values mean tight binding
# FEV = biological target: T1, FEV (Homo sapiens, UniProt Q99581 1-238); conditions: protein: recombinant; tags: N-terminal GST; dsDNA, one strand shown
# T1 sequence: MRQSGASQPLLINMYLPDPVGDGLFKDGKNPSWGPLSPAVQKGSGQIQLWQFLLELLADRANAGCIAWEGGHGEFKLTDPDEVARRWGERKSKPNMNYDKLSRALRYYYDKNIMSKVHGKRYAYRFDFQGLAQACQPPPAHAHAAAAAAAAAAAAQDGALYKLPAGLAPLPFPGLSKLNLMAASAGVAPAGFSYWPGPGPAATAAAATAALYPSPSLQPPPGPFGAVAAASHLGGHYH
# In short: (§1)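 Beads coated with glutathione captured GST-fused human transcription factors that had been expressed in yeast, and the factors were then given DNA barcodes and pooled with a tag-only sample. The pools were incubated with 200 nmole of a random double-stranded 16-mer DNA library in Tris/NaCl/DTT/glycerol buffer for 30 min at room temperature, washed, crosslinked with 0.1% formaldehyde and proximity-ligated with BsaI/T4 ligase at 37 °C for 1 h. PCR amplification and Illumina NextSeq500 sequencing came last. Binding signal is each hexamer's read frequency for a factor divided by its frequency for the tag-only sample.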
# ETV5 = ETV5 (Homo sapiens, UniProt P41161 1-510); conditions: protein: recombinant; tags: N-terminal GST; dsDNA, one strand shown
# ETV5, sequence (P41161 whole entry): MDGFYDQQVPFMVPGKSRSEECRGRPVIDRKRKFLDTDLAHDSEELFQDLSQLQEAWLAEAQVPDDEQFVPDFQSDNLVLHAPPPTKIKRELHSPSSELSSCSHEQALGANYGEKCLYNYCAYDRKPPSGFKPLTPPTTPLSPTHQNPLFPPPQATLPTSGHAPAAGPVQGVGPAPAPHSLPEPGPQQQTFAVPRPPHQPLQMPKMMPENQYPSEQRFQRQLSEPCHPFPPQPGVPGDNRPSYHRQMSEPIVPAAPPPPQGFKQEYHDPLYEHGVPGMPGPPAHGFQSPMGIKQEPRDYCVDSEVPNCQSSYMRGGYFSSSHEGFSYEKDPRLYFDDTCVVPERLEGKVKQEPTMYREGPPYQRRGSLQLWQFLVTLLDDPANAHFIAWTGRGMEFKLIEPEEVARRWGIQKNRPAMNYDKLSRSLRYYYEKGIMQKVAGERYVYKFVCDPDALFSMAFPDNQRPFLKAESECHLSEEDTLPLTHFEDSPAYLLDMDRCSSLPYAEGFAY
# In short: as §1
# HSF1 = HSF1 (Homo sapiens, UniProt Q00613 1-529); conditions: protein: recombinant; tags: N-terminal GST; chain copies: 3; dsDNA, one strand shown
# HSF1, sequence (Q00613 whole entry): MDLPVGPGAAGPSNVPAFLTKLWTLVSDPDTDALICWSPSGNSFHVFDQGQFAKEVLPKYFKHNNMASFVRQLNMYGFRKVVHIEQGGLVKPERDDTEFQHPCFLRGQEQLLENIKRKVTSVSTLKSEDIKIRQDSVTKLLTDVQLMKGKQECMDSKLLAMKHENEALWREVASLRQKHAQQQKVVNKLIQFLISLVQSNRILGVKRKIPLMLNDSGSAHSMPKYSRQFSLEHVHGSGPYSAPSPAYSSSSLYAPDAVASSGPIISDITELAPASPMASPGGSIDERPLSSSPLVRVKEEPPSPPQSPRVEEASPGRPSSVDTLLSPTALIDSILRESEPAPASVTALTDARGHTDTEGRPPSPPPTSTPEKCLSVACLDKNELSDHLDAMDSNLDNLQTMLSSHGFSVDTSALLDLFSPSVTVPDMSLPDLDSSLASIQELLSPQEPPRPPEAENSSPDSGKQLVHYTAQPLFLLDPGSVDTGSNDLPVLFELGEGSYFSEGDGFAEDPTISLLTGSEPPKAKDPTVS
# In short: as §1
# SPIC = biological target: T2, SPIC (Homo sapiens, UniProt Q8N5J4 1-248); conditions: protein: recombinant; tags: N-terminal GST; dsDNA, one strand shown
# T2 sequence: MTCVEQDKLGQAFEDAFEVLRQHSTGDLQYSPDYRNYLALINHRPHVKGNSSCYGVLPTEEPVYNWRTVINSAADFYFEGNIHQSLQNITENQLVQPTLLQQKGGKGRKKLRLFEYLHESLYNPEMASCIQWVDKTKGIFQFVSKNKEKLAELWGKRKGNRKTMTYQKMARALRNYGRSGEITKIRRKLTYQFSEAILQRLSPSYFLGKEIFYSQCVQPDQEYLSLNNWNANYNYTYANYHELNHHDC
# In short: as §1
# ELF4 = ELF4 (Homo sapiens, UniProt Q99607 1-663); conditions: protein: recombinant; tags: N-terminal GST; dsDNA, one strand shown
# ELF4, sequence (Q99607 whole entry): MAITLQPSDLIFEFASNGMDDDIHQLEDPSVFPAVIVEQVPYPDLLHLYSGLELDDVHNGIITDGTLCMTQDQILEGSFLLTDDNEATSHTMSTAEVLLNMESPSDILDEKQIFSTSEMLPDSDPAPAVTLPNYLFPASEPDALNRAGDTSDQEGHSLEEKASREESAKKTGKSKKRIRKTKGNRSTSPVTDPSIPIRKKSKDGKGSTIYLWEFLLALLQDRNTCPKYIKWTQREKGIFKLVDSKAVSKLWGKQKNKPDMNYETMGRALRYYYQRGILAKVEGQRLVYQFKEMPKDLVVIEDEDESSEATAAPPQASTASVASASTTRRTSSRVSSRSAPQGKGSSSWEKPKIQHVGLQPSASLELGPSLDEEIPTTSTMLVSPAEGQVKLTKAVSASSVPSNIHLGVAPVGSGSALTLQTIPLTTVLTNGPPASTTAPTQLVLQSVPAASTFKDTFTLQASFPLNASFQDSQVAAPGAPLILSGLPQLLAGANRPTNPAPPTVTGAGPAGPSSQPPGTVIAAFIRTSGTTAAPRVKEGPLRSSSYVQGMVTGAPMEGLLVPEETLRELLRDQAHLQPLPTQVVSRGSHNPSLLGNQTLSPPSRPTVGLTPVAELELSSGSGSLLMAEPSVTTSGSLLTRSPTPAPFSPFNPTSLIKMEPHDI
# In short: as §1
# ELK4 = biological target: T3, ELK4 (Homo sapiens, UniProt P28324-2 1-405); conditions: protein: recombinant; tags: N-terminal GST; dsDNA, one strand shown
# T3 sequence: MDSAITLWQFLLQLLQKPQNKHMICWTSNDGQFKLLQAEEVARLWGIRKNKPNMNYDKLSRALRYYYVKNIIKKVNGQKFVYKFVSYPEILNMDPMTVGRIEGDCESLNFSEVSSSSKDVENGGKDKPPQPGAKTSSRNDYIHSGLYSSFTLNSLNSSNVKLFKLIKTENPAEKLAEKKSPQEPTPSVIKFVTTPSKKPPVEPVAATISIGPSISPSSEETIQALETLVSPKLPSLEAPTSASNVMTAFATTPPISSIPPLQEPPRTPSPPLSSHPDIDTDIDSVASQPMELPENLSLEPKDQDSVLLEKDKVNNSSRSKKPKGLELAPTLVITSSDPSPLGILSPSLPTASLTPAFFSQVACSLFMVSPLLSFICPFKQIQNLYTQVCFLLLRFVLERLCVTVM
# In short: as §1
# ETV2 = biological target: T4, ETV2 (Homo sapiens, UniProt O00321 1-342); conditions: protein: recombinant; tags: N-terminal GST; dsDNA, one strand shown
# T4 sequence: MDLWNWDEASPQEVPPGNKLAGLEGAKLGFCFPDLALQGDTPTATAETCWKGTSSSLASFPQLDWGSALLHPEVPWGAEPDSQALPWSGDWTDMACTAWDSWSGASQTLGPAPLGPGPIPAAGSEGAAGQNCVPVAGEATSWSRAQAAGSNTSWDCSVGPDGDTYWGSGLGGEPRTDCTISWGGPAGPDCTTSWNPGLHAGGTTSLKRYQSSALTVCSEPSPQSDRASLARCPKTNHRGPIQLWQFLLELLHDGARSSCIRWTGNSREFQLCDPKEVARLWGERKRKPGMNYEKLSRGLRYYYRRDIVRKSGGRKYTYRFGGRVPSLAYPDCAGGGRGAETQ
# In short: as §1
# ELF3 = biological target: T5, ELF3 (Homo sapiens, UniProt P78545 1-371); conditions: protein: recombinant; tags: N-terminal GST; dsDNA, one strand shown
# T5 sequence: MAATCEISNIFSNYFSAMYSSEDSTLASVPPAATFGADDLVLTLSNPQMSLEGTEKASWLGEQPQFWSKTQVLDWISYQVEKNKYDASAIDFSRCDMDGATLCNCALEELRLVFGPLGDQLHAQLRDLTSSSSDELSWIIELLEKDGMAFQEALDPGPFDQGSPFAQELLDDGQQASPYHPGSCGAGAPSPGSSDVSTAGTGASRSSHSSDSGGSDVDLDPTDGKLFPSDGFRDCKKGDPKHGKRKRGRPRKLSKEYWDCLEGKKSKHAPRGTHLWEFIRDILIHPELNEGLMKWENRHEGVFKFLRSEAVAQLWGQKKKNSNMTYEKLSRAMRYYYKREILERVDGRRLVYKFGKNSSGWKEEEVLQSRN
# In short: as §1
# CRX = CRX (Homo sapiens, UniProt O43186 1-299); conditions: protein: recombinant; tags: N-terminal GST; dsDNA, one strand shown
# CRX, sequence (O43186 whole entry): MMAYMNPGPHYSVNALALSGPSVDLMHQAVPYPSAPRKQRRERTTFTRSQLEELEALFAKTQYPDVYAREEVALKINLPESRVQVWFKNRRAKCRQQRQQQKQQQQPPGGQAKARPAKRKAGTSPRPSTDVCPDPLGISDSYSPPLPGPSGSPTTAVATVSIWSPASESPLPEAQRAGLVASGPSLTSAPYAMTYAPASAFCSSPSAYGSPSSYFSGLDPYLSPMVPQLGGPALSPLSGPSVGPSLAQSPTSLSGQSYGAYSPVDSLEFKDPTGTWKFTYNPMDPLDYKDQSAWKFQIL
# In short: as §1
sequence,measurement,setting,value
AATTTT,binding signal,FEV,"1.22 fold enrichment (6-mer frequency, TF over GST control)"
same,binding signal,ETV5,"1.29 fold enrichment (6-mer frequency, TF over GST control)"
same,binding signal,HSF1,"1.51 fold enrichment (6-mer frequency, TF over GST control)"
same,binding signal,SPIC,"1.17 fold enrichment (6-mer frequency, TF over GST control)"
same,binding signal,ELF4,"1.32 fold enrichment (6-mer frequency, TF over GST control)"
same,binding signal,ELK4,"1.3 fold enrichment (6-mer frequency, TF over GST control)"
same,binding signal,ETV2,"1.46 fold enrichment (6-mer frequency, TF over GST control)"
same,binding signal,ELF3,"1.41 fold enrichment (6-mer frequency, TF over GST control)"
same,binding signal,CRX,"1.29 fold enrichment (6-mer frequency, TF over GST control)"

# — article PMC7862700, “An all-to-all approach to the identification of sequence-specific readers for epigenetic DNA modifications on cytosine”
